Experimental findings from ChEMBL document CHEMBL3988442, “University of Dundee, Small-Polar-MMV Screening Library” (2021) are described below.

Hit rate of the full screen: of about 48,000 compounds, about 13,000 (27%) showed an effect of 50% or more. This is one part of the list.

This assay deals with Wolbachia pipientis. As to the kind of experiment: Anti-Wolbachia Cell-Based Screen. The note with it: 5 µM. The class given is functional. Also on record: scale not given: in the data most compounds retested in dose-response had high values.
Consider `Cc1csc(CNc2ccc(-c3nc(C4CC4)no3)cn2)n1`, for which the “Percent Effect” value was found to be 8.683%.

For the molecule `O=C(N[C@]12CC1CN(C(=O)c1ccco1)C2)c1ccco1` (stereo not given in full), the “Percent Effect” value was -8.008%. As to `O=C(COC[C@@H]1CC[C@H]2[C@H](CCN2Cc2ccco2)O1)N1CCCC1`, the “Percent Effect” value is 94.38%.

Turning to `NC(=O)C1CCN(C(=O)NCCOc2ccc3c(c2)OCO3)C1` (stereo not given), the “Percent Effect” value was 88.72%. For `CCc1ccc(C2CCCN2C(=O)NCC(=O)NCC(C)C)o1` (stereo not given), the “Percent Effect” value is reported as -83.92%. For `CN(C)C(=O)CCC(=O)NCc1cccnc1-n1cnc2ccccc21`, the “Percent Effect” value is listed as -4.725%. As to `CN(C)c1cncc(C2CCN(CC(N)=O)CC2)n1`, the “Percent Effect” value is reported as 103%. Then `CNC(=O)[C@@]12CCO[C@@H]1CCN(Cc1scnc1C)C2.O=C(O)C(F)(F)F`, with -1.55%; and `CS(=O)(=O)c1ccc(O[C@H]2COCCN(Cc3ccncc3)C2)cc1`, with 8.188%. For the molecule `CCC(CNC(=O)COC)Oc1cccc(F)c1` (stereo not given), the “Percent Effect” value is reported as -17.35%. In the case of `CNS(=O)(=O)c1ccc(CNC(=O)Nc2cc(C)on2)s1` it was -23.04%; in that of `CCN(CC)C(=O)c1ccc(Cl)c(NC(=O)c2cnc(C)cn2)c1`, 101.4%. In the case of `Fc1cccc(-c2nnn3c2COC(CNCc2nccs2)C3)c1.O=C(O)C(F)(F)F` (stereo not given) it was -16.9%.

As to `CCCN1CC2(CCN(C)CC2)CC1C(=O)NCc1cc(C)nn1C` (stereo not given), the “Percent Effect” value amounted to 6.557%.

`Cc1nc2c(c(NCCc3nc4c(s3)CCCC4)n1)CCNCC2`: the “Percent Effect” value is 7.698%.

As to `O=S(=O)(N1CCOCC1)N1CCC(Oc2cnccn2)CC1`, the “Percent Effect” value amounted to 115%. In the case of `O=C(O)C(F)(F)F.OCCOCc1ncn2c1CN(Cc1cccs1)CCC2` it was 0.3209%. Then `CN(Cc1nncn1C)C(=O)c1cc(COc2ccccc2)[nH]n1`, with -18.45%; and `Cc1cc(C(=O)N2CCC3(CC2)C(=O)N(C)CCN3CC(C)C)c(C)o1.O=C(O)C(F)(F)F`, with 105.2%. In the case of `CN1CC[C@]2(CN(C(=O)[C@H]3CCCO3)C[C@H]2c2ccccc2)C1=O` it was -10.86%. For `CO[C@@H]1CCN(C(=O)c2cnoc2C)[C@H]1Cc1ccccc1`, the “Percent Effect” value is reported as -17.67%. Then `CN(Cc1nnc(C2CC2)n1C)C(=O)c1ccnc(OC2CCC2)c1`, with -6.34%; and `CCc1noc(CS(=O)(=O)c2cccc(OC)c2)n1`, with -12.89%; and `Cc1csc(C(=O)NCCn2nc(-n3cncn3)ccc2=O)c1`, with 104.4%. On to `CC(C)c1noc(CN(Cc2ccccc2F)C2CC2)n1`, for which the “Percent Effect” value is on record as 5.507%.
